The source made the active and inactive calls. Unless noted, how the calls were made is not given here.
How the values were obtained:
[1] = compound effects on lung adenocarcinoma cell viability – A549, calcein-AM fluorescence, 48 h, basal, profiling panel (AID 1162); settings: higher = more signal; further: test concentration not given here
[2] = compound effects on differentiated 3T3-L1 adipocyte viability – cell-based, 3T3-L1 adipocytes, calcein-AM fluorescence, 48 h, basal, profiling panel (AID 1163); settings: 3T3-L1 adipocytes viability, higher = more signal; further: test concentration not given here
[3] = compound effects on hepatocellular carcinoma cell viability – HepG2, calcein-AM fluorescence, 48 h, basal, profiling panel (AID 1164); settings: higher = more signal; further: test concentration not given here
[4] = compound effects on multiple myeloma cell viability – MM1S, calcein-AM fluorescence, 48 h, basal, profiling panel (AID 1165); settings: higher = more signal;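 further: viability of MM1S multiple myeloma cells under basal unstimulated conditions; test concentration not given here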
[5] = calcein-AM signal in unstimulated myeloma cells – cell-based, calcein-AM fluorescence, 48 h, PK04 Diversity Set, profiling panel (AID 1166); settings: RPMI8226 myeloma viability, higher = more signal;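 further: cells grown under basal conditions without added stimulus; test concentration not given here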
[6] = JC-1 mitochondrial signal, unstimulated HepG2 cells – cell-based, JC-1 fluorescence, 24 h, 100 nL compound, profiling panel (AID 1167); settings: HepG2 mitochondrial potential, higher = more signal; further: test concentration not given here
[7] = JC-1 mitochondrial signal, unstimulated adipocytes – cell-based, JC-1 fluorescence, 3T3-L1 adipocytes, 24 h, 100 nL compound, profiling panel (AID 1168); settings: JC-1 mitochondrial fluorescence, higher = more signal, called active from +8 up or from −8 down; further: test concentration not given here
[8] = JC-1 mitochondrial signal, unstimulated myeloma cells – cell-based, JC-1 fluorescence, RPMI8226, 24 h, 100 nL compound, profiling panel (AID 1169); settings: JC-1 mitochondrial potential fluorescence, higher = more signal; further: test concentration not given here
[9] = JC-1 mitochondrial signal, unstimulated MM1S myeloma – cell-based, JC-1 fluorescence, 24 h, 100 nL compound, profiling panel (AID 1170); settings: MM1S mitochondrial potential, higher = more signal; further: test concentration not given here
[10] = resazurin metabolic signal in A549 cells – cell-based, resazurin fluorescence, 24 h, PK04 Diversity Set, profiling panel (AID 1171); settings: A549 viability, higher = more signal, called active from +8 up or from −8 down; further: test concentration not given here
[11] = resazurin metabolic signal in HepG2 cells – cell-based, resazurin fluorescence, 24 h, PK04 Diversity Set, profiling panel (AID 1172); settings: HepG2 viability, higher = more signal; further: test concentration not given here
[12] = budding yeast growth changes without added modifier – OD600, strain BY4716, 24 h, basal condition, primary screen (AID 1173); settings: S. cerevisiae BY4716 growth, OD600, 24 h; higher = more signal, called active from +8 up or from −8 down
[13] = viability profiling in MM1S myeloma cells – cell-based, resazurin fluorescence, basal, 24 h, PK04 Diversity Set, profiling panel (AID 1174); settings: higher = more signal, called active from +8 up or from −8 down; further: test concentration not given here
[14] = biological target: Dihydroorotate dehydrogenase (quinone), mitochondrial (Plasmodium falciparum (isolate 3D7)) (UniProt Q08210); assay: inhibition of P. falciparum DHODH – biochemical, C-terminal His tag, absorbance 600 nm, primary screen (AID 1175); settings: PfDHODH enzyme, DCIP absorbance 600 nm; higher = more signal, called active from +8 up or from −8 down;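 further: recombinant parasite enzyme with a five histidine tag at its C terminus; test concentration not given here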
Chain of Dihydroorotate dehydrogenase (quinone), mitochondrial (Plasmodium falciparum (isolate 3D7)) (Q08210 whole entry, looked up): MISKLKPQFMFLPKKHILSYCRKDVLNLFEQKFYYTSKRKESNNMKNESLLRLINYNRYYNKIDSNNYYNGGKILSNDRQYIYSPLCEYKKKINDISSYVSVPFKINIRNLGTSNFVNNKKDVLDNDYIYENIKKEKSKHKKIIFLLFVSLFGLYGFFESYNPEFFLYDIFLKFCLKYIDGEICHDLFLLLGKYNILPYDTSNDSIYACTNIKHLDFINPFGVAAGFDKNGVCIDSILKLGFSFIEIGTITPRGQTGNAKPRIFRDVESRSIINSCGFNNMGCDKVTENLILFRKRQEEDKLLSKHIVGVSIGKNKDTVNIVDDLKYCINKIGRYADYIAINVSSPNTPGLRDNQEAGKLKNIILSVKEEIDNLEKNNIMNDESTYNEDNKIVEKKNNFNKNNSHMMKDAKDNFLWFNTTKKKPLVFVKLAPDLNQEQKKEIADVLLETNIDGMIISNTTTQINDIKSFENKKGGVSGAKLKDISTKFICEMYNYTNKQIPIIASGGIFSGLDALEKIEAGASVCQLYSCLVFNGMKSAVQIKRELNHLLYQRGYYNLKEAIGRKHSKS

[15] = inhibition of PAO1 biofilm formation – strain PAO1, LB-PBS medium, absorbance 600 nm, primary screen (AID 1176); further: test concentration not given here; settings: P. aeruginosa PAO1 growth/biofilm, A600, 12 h; higher = more signal
[16] = growth modulation of vineyard yeast isolate – strain RM11-1a, OD600, basal, 24 h, primary screen (AID 1177);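 further: cultures grown under basal conditions with no added stressor; test concentration not given here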; settings: S. cerevisiae RM11-1a growth, OD600, 24 h; higher = more signal, called active from +8 up or from −8 down
[17] = growth of efflux-deficient E. coli DRC39 – strain DRC39, OD650, 24 h, E. coli filamentation inducers, primary screen (AID 1178);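 further: growth measured as culture turbidity by optical density at 650 nm; test concentration not given here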; settings: E. coli DRC39 acrAB, higher = more signal, called active from +8 up or from −8 down
[18] = growth of efflux-deficient E. coli DRC39 – strain DRC39, OD650, 48 h, E. coli filamentation inducers, primary screen (AID 1179);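 further: screen aims at cell division blockers that make cells filament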; settings: E. coli DRC39 delta-acrAB growth, higher = more signal, called active from +8 up or from −8 down
[19] = viability profiling in RPMI8226 myeloma cells – cell-based, resazurin fluorescence, basal, 24 h, PK04 Diversity Set, profiling panel (AID 1180); settings: higher = more signal;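 further: RPMI8826 multiple myeloma cell line at 5000 cells per well; test concentration not given here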
[20] = biological target: E3 ubiquitin-protein ligase XIAP (Homo sapiens) (UniProt P98170); assay: small molecules binding XIAP protein – biophysical, small-molecule microarray, fluorescence 635 nm, primary screen (AID 1181); settings: higher = more signal;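 further: score merges 667 nm emission and signal to noise over triplicate slides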
Chain of E3 ubiquitin-protein ligase XIAP (Homo sapiens) (P98170 whole entry, looked up): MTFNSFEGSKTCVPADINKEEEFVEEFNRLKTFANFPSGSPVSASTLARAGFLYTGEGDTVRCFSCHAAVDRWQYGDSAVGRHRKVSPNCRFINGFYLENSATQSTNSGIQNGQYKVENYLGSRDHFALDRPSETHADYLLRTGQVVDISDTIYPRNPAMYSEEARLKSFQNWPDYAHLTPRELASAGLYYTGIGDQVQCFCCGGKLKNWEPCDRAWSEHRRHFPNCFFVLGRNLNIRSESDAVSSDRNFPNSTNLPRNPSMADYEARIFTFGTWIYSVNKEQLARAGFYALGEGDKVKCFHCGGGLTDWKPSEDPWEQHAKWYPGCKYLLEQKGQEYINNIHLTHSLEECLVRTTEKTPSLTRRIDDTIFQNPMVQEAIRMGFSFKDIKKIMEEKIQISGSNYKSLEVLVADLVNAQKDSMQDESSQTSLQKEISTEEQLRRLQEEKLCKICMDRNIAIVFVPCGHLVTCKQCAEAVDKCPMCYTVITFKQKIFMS

SMILES	z-score [1]	z-score [2]	z-score [3]	z-score [4]	z-score [5]	z-score [6]	z-score [7]	z-score [8]	z-score [9]	z-score [10]	z-score [11]	z-score [12]	z-score [13]	composite z-score [14]	z-score [15]	z-score [16]	z-score [17]	z-score [18]	z-score [19]	composite z-score [20]
CCOC(=O)[C@H](Cc1ccccc1)NC(=O)CCC1CC(OC(=O)NCc2cccc3ccccc23)CC2(CCCC(COC(=O)NCCc3ccc(Cl)cc3)O2)O1 (stereo not given in full)	0.893	0.595	-0.397	0.248	0.859	-0.114	0.237 (inactive)	-0.185	-0.401	0.895 (inactive)	0.723	-1.24 (inactive)	0.768 (inactive)	-0.617 (inactive)	0.32 (inactive)	-0.424 (inactive)	-0.178 (inactive)	-0.907 (inactive)	1.45	0.165
Cc1cc2c(nc1C)CCCCN2CC(O)CN1CCCc2nc(-c3ccc(Br)cc3)ccc21 (stereo not given)	1.54	-0.829	1.62	0.322	-0.697	-0.814	-0.16 (inactive)	0.357	-0.536	-0.379 (inactive)	-0.225	-0.849 (inactive)	-1.51 (inactive)	0.667 (inactive)	0.38 (inactive)	0.919 (inactive)	0.608 (inactive)	0.348 (inactive)	-1.48	0.131
COc1ccc(COC(=O)NN=C2C[C@@H](O)[C@@H](O)[C@@H]3[C@@H]4C(=O)N(C[C@@H]5CCCO5)C(=O)[C@@H]4CC[C@H]23)cc1	0.0369	-0.0792	-0.592	0.634	-0.107	-0.402	-1.22 (inactive)	-0.148	-1.02	-0.0101 (inactive)	-0.161	1.29 (inactive)	0.0829 (inactive)	-0.395 (inactive)	-0.0485 (inactive)	0.293 (inactive)	0.16 (inactive)	0.0875 (inactive)	-0.631	0.0679
O=C1C2=CC[C@H]3C(=O)N(c4ccc(F)cc4F)C(=O)[C@H]3[C@H]2[C@H](O)[C@@H]2O[C@H]12	-0.463	-0.438	0.0658	-0.486	-0.397	-0.276	-0.191 (inactive)	0.0423	0.556	-0.0843 (inactive)	0.0059	-0.448 (inactive)	-0.874 (inactive)	-0.166 (inactive)	-0.307 (inactive)	-0.592 (inactive)	-0.401 (inactive)	-0.0889 (inactive)	-0.035	0.104
CCCCOC(OCCCC)C(O)CSc1ccc2ccccc2c1 (stereo not given)	-1.28	-0.809	0.0428	-2.77	-1.04	-0.36	-0.239 (inactive)	0.591	-0.285	-0.911 (inactive)	-0.879	-2.07 (inactive)	-1.99 (inactive)	-0.161 (inactive)	0.344 (inactive)	0.363 (inactive)	0.872 (inactive)	1.01 (inactive)	-1.37	0.0506
